We go through 1 sequence from article PMC7862700, “An all-to-all approach to the identification of sequence-specific readers for epigenetic DNA modifications on cytosine”.

Holding throughout (assay): DAPPL (digital affinity profiling via proximity ligation, sequencing); 10 mM Tris-HCl pH 7.5, 50 mM NaCl, 1 mM DTT, 4% glycerol, room temperature, 30 min; GST-TFs on glutathione beads, 16-mer random dsDNA library, 0.1% formaldehyde crosslink after washing; high values mean tight binding
Holding throughout (conditions): protein: recombinant; tags: N-terminal GST; dsDNA, one strand shown

The target of one experiment is T1, FLI1 (Homo sapiens, UniProt Q01543 1-452).
T1 sequence: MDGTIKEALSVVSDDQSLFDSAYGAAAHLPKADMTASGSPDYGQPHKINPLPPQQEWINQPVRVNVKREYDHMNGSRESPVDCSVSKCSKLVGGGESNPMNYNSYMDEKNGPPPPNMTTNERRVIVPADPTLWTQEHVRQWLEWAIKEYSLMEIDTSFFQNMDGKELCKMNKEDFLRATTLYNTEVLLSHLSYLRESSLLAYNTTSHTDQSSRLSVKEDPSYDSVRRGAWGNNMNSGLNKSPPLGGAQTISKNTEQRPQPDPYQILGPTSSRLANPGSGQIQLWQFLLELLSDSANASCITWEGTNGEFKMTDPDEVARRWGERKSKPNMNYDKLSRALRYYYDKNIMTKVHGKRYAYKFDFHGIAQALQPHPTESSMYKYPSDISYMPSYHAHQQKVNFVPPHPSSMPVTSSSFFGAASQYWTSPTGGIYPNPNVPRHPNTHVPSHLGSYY
The method, boiled down: (§1)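 A tag-only sample was pooled with DNA-barcoded human transcription factors that had been expressed in yeast as GST fusions and captured on glutathione beads. The pools were incubated for 30 min at room temperature with 200 nmole of a random double-stranded 16-mer DNA library in Tris/NaCl/DTT/glycerol buffer, then washed, crosslinked with 0.1% formaldehyde, proximity-ligated (BsaI/T4 ligase, 1 h, 37 °C), PCR-amplified and sequenced on an Illumina NextSeq500. Binding signal is each hexamer's read frequency for a factor divided by its frequency for the tag-only sample.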

The next experiment addresses T2, GABPA (Homo sapiens, UniProt Q06546 1-454).
T2 sequence: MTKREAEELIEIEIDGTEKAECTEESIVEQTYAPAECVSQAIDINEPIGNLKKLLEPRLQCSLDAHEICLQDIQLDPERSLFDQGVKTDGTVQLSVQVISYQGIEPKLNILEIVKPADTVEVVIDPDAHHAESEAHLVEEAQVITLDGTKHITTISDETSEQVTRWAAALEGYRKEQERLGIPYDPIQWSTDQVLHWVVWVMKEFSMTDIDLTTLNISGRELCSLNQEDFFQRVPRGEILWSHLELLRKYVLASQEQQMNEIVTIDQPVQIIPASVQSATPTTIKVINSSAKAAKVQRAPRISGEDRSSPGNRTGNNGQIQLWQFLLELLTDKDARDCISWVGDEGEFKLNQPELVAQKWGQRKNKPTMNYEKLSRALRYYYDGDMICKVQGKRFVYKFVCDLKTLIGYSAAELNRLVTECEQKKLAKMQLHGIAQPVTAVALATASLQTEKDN
In short, it runs like this: as §1

The next experiment addresses T3, ERG (Homo sapiens, UniProt P11308 1-479).
T3 sequence: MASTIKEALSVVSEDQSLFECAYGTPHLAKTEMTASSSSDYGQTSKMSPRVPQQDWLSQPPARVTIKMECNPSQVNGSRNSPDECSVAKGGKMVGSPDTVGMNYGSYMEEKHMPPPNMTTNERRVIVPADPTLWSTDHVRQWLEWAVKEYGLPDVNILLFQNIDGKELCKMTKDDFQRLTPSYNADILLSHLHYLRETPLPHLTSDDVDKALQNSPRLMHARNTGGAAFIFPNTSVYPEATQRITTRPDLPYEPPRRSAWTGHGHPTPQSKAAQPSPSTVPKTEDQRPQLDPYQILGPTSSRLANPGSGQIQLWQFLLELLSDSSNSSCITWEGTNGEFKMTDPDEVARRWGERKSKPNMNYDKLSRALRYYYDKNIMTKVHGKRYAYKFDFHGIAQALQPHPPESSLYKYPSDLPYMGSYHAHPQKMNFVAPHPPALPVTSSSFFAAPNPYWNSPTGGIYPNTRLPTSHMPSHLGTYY
The method, boiled down: as §1

The target of a further experiment is T4, EHF (Homo sapiens, UniProt Q9NZC4 1-300).
T4 sequence: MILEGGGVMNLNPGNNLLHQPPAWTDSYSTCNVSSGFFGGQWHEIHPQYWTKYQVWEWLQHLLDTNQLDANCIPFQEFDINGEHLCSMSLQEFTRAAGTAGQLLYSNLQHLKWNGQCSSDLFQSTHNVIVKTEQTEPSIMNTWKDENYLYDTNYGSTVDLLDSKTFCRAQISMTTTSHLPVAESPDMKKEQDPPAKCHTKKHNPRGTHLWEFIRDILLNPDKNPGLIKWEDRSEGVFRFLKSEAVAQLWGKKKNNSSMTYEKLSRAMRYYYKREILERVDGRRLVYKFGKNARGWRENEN
In short, it runs like this: as §1

The target of the next experiment is SPI1 (Homo sapiens, UniProt P17947 1-270). The method, boiled down:
as §1

The next experiment concerns the target ETV5 (Homo sapiens, UniProt P41161 1-510). In short, it runs like this:
as §1

The target of another experiment is T5, SPIC (Homo sapiens, UniProt Q8N5J4 1-248).
T5 sequence: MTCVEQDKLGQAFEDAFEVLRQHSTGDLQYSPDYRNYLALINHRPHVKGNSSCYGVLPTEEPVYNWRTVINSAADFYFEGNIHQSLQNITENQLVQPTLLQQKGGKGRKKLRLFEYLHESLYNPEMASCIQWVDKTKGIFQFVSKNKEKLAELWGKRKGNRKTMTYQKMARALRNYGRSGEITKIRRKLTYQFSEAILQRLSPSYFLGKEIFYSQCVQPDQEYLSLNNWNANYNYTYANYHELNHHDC
The method, boiled down: as §1

In a further experiment the target is T6, ERF (Homo sapiens, UniProt P50548 1-548).
T6 sequence: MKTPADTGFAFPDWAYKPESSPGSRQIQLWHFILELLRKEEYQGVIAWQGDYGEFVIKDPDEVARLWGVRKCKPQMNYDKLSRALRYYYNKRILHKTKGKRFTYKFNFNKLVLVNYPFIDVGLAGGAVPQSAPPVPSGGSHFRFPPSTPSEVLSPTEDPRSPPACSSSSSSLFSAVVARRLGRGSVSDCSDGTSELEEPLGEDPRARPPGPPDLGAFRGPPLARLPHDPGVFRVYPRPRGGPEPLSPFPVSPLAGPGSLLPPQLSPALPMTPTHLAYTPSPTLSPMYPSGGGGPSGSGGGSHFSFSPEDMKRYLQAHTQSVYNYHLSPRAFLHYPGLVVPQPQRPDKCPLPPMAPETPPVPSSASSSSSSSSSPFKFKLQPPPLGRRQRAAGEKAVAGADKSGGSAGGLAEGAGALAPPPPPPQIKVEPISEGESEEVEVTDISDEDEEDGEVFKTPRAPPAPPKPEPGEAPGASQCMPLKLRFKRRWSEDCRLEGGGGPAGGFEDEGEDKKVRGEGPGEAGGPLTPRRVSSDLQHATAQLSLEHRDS
In short, it runs like this:
as §1

The next experiment addresses T7, ETV3L (Homo sapiens, UniProt Q6ZN32 1-361).
T7 sequence: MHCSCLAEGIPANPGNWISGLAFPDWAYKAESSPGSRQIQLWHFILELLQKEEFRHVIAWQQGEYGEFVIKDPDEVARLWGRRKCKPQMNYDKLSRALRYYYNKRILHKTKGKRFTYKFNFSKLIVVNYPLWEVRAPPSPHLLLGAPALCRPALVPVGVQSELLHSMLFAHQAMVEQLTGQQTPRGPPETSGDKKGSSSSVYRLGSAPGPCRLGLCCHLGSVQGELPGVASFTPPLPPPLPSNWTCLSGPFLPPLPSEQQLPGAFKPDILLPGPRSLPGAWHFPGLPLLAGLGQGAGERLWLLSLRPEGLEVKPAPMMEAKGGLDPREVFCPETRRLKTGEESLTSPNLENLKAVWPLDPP
In short, it runs like this: as §1

In the next experiment the target is T8, ETS2 (Homo sapiens, UniProt P15036 1-469).
T8 sequence: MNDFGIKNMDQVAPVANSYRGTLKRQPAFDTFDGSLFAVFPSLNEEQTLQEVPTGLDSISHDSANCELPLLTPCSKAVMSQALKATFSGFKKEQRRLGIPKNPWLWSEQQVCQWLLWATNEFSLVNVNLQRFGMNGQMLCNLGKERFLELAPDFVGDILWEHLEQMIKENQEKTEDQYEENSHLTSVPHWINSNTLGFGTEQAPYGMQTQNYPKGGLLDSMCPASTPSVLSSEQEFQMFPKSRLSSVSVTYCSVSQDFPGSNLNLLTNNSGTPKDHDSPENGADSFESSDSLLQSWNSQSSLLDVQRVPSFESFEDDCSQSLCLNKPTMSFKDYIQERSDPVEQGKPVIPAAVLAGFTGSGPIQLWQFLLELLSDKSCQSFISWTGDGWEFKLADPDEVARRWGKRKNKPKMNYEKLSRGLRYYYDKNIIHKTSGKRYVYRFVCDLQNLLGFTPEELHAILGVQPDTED
In short, it runs like this: as §1

The target of another experiment is T9, SPDEF (Homo sapiens, UniProt O95238 1-335).
T9 sequence: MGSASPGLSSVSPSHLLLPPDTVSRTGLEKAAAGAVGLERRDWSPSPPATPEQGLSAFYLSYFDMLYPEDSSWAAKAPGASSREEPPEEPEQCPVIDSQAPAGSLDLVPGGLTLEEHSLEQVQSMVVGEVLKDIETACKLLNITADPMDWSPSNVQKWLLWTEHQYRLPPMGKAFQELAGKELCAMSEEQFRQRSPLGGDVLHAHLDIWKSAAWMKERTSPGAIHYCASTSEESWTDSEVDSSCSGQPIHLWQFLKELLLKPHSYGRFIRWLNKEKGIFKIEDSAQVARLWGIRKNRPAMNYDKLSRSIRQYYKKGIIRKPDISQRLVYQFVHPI
In short, it runs like this:
as §1

A further experiment addresses T10, ELF5 (Homo sapiens, UniProt Q9UKW6-2 1-255).
T10 sequence: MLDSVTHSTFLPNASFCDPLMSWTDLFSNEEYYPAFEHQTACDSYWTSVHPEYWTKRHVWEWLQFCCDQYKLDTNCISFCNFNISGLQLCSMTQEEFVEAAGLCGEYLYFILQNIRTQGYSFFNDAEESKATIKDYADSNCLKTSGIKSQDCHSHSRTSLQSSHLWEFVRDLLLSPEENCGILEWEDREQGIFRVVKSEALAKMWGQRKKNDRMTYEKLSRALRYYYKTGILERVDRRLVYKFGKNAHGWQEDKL
The method, boiled down:
as §1

In the next experiment the target is ETV6 (Homo sapiens, UniProt P41212 1-452). The method, boiled down: as §1
ETV6, sequence (P41212 whole entry): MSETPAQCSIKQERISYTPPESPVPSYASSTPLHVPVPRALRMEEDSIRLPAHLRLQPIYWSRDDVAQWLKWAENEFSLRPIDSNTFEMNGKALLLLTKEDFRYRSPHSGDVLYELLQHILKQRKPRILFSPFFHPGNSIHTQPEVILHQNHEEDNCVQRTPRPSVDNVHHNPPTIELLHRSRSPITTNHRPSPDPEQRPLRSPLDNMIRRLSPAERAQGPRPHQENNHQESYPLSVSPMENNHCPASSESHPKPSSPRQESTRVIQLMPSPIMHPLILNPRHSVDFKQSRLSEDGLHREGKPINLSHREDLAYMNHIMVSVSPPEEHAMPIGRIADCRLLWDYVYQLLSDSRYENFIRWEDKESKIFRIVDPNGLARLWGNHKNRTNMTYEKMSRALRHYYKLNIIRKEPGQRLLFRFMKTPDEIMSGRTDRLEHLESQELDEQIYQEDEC

ETV5, sequence (P41161 whole entry): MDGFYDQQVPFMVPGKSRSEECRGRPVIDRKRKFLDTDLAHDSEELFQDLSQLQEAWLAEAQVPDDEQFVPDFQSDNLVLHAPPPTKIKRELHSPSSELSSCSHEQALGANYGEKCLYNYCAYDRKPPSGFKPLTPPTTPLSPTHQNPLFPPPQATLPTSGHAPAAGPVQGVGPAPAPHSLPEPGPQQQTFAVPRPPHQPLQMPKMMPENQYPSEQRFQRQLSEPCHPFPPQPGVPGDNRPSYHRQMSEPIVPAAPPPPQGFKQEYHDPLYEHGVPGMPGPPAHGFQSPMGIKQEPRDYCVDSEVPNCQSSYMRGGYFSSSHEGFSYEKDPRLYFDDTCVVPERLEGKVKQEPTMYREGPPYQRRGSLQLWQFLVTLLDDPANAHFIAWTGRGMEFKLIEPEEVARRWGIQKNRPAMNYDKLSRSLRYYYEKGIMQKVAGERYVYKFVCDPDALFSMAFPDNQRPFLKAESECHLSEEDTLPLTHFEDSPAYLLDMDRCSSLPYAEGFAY

As for GTAGTT, the binding signal with FLI1 was 1.1 fold enrichment (6-mer frequency, TF over GST control); with GABPA, 1.05 fold enrichment (6-mer frequency, TF over GST control); in the experiment with ERG, 1.01 fold enrichment (6-mer frequency, TF over GST control); with EHF, 1.07 fold enrichment (6-mer frequency, TF over GST control); in the experiment with SPI1 it was 1.01 fold enrichment (6-mer frequency, TF over GST control); in the experiment with ETV5 it was 1.04 fold enrichment (6-mer frequency, TF over GST control). Besides, the binding signal with SPIC was 1.05 fold enrichment (6-mer frequency, TF over GST control); with ERF it was 1.07 fold enrichment (6-mer frequency, TF over GST control); with ETV3L, 1.01 fold enrichment (6-mer frequency, TF over GST control); with ETS2, 1.02 fold enrichment (6-mer frequency, TF over GST control); with SPDEF it was 1.05 fold enrichment (6-mer frequency, TF over GST control); in the experiment with ELF5 it was 1.07 fold enrichment (6-mer frequency, TF over GST control). Further, the binding signal with ETV6 was 1.08 fold enrichment (6-mer frequency, TF over GST control).
